{"source": "PubChem BioAssay AID694", "about": "(Emory University Molecular Libraries Screening Center, 2007)", "biological_target": "Estrogen receptor (Homo sapiens) (UniProt P03372)", "sequence (P03372 whole entry, looked up)": "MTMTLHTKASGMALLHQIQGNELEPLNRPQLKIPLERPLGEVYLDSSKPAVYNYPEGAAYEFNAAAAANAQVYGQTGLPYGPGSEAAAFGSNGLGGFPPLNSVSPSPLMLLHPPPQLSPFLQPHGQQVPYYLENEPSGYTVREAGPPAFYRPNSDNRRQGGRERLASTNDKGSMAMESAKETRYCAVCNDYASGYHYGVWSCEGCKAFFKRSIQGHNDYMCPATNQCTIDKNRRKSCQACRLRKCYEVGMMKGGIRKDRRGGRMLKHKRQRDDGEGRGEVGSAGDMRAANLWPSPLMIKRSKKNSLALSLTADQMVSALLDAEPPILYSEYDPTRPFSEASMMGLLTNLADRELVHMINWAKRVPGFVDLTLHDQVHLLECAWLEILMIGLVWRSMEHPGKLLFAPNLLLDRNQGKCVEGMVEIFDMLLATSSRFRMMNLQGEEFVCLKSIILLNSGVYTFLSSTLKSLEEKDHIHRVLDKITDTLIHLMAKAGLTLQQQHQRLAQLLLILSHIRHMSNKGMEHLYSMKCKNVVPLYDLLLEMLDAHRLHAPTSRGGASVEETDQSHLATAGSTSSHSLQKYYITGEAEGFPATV", "assay": "ERα coactivator peptide binding inhibitors, primary screen, biochemical, LOPAC library, TR-FRET (AID 694);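 further: receptor was agonist-bound with estradiol present during the assay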", "conditions": "TR-FRET ERalpha-coactivator peptide binding, stronger effect = higher value", "note": "Among all 1,300 compounds or so, about 25 (2%) were called active. How the calls were made is not given here. Many of the other results were omitted from the sample, so actives are more common in it than they were."}
{"smiles": "c1ccc2c(N3CCNCC3)cccc2c1", "values": [{"measurement": "inhibition", "setting": "at 45 µM", "value": "-1.45% (inactive)"}, {"measurement": "inhibition", "setting": "inhibition, at 15 µM", "value": 2.78, "unit": "%"}]}
{"smiles": "C[C@@H]1O[C@H](C[N+](C)(C)C)CS1", "values": [{"measurement": "inhibition", "setting": "at 45 µM", "value": "-6.11% (inactive)"}, {"measurement": "inhibition", "setting": "inhibition, at 15 µM", "value": 5.81, "unit": "%"}]}
{"smiles": "CN(N=O)c1ccc(O)c(O)c1", "values": [{"measurement": "inhibition", "setting": "at 45 µM", "value": "99.9% [fluorescence artefact?] (active)"}, {"measurement": "inhibition", "setting": "inhibition, at 15 µM", "value": 100, "unit": "%"}]}
{"smiles": "C=CCN1CCC2(C)c3cc(O)ccc3CC1C2C", "note": "(stereo not given)", "values": [{"measurement": "inhibition", "setting": "at 45 µM", "value": "-11.9% (inactive)"}, {"measurement": "inhibition", "setting": "inhibition, at 15 µM", "value": -3.04, "unit": "%"}]}
{"smiles": "CN(N=O)c1cc(O)ccc1O", "values": [{"measurement": "inhibition", "setting": "at 45 µM", "value": "98.6% [fluorescence artefact?] (active)"}, {"measurement": "inhibition", "setting": "inhibition, at 15 µM", "value": 95.4, "unit": "%"}]}
{"smiles": "Cc1o[nH]c(=O)c1CC(N)C(=O)O", "note": "(stereo not given)", "values": [{"measurement": "inhibition", "setting": "at 45 µM", "value": "-4.5% (inactive)"}, {"measurement": "inhibition", "setting": "inhibition, at 15 µM", "value": -1.59, "unit": "%"}]}
{"smiles": "N[C@@H](Cn1cc(I)c(=O)[nH]c1=O)C(=O)O", "values": [{"measurement": "inhibition", "setting": "at 45 µM", "value": "0.52% (inactive)"}, {"measurement": "inhibition", "setting": "inhibition, at 15 µM", "value": 3.65, "unit": "%"}]}
{"smiles": "NC(Cc1cc(O)c(O)cc1O)C(=O)O", "note": "(stereo not given)", "values": [{"measurement": "inhibition", "setting": "at 45 µM", "value": "100% [fluorescence artefact?] (active)"}, {"measurement": "inhibition", "setting": "inhibition, at 15 µM", "value": 100, "unit": "%"}]}
{"smiles": "Clc1ccc(C(c2ccc(Cl)cc2)n2cc[n+](CC(OCc3ccc(Cl)cc3Cl)c3ccc(Cl)cc3Cl)c2)cc1", "note": "(stereo not given)", "values": [{"measurement": "inhibition", "setting": "at 45 µM", "value": "59.5% [fluorescence artefact?] (active)"}, {"measurement": "inhibition", "setting": "inhibition, at 15 µM", "value": 52.6, "unit": "%"}]}
{"smiles": "CO[C@H]1CC=C2CCN3CCC4=C(CC(=O)OC4)[C@]23C1", "values": [{"measurement": "inhibition", "setting": "at 45 µM", "value": "-3.26% (inactive)"}, {"measurement": "inhibition", "setting": "inhibition, at 15 µM", "value": 3.57, "unit": "%"}]}
{"smiles": "CCCN(CCC)C1CCc2ccc(O)cc2C1", "note": "(stereo not given)", "values": [{"measurement": "inhibition", "setting": "at 45 µM", "value": "-3.18% (inactive)"}, {"measurement": "inhibition", "setting": "inhibition, at 15 µM", "value": 3.52, "unit": "%"}]}
{"smiles": "CC[C@@H](CO)NC(=O)[C@@H]1C=C2c3cccc4[nH]cc(c34)C[C@H]2N(C)C1", "values": [{"measurement": "inhibition", "setting": "at 45 µM", "value": "6.08% (inactive)"}, {"measurement": "inhibition", "setting": "inhibition, at 15 µM", "value": 0.61, "unit": "%"}]}
{"smiles": "N[C@@H](CCl)C(=O)O", "values": [{"measurement": "inhibition", "setting": "at 45 µM", "value": "-9.05% (inactive)"}, {"measurement": "inhibition", "setting": "inhibition, at 15 µM", "value": -4.18, "unit": "%"}]}
{"smiles": "COC(=O)c1cc2c(cn1)[nH]c1ccccc12", "values": [{"measurement": "inhibition", "setting": "at 45 µM", "value": "-2.45% (inactive)"}, {"measurement": "inhibition", "setting": "inhibition, at 15 µM", "value": 2.65, "unit": "%"}]}
{"smiles": "O=[N+]([O-])c1ccc(O[C@@H]2O[C@H](CO)[C@@H](O)[C@H](O)[C@H]2F)c([N+](=O)[O-])c1", "values": [{"measurement": "inhibition", "setting": "at 45 µM", "value": "-0.11% (inactive)"}, {"measurement": "inhibition", "setting": "inhibition, at 15 µM", "value": 6.88, "unit": "%"}]}
{"smiles": "CN1C[C@@H](CS(=O)(=O)N(C)C)C[C@@H]2c3cccc4c3c(cn4C)C[C@H]21", "values": [{"measurement": "inhibition", "setting": "at 45 µM", "value": "-2.14% (inactive)"}, {"measurement": "inhibition", "setting": "inhibition, at 15 µM", "value": -2.21, "unit": "%"}]}
{"smiles": "O=C(O)[C@@H]1CCN1", "values": [{"measurement": "inhibition", "setting": "at 45 µM", "value": "-15.6% (inactive)"}, {"measurement": "inhibition", "setting": "inhibition, at 15 µM", "value": -3.72, "unit": "%"}]}
{"smiles": "CCCN(CCC)CCc1ccc(O)c(O)c1", "values": [{"measurement": "inhibition", "setting": "at 45 µM", "value": "-9.9% (inactive)"}, {"measurement": "inhibition", "setting": "inhibition, at 15 µM", "value": 5.4, "unit": "%"}]}
{"smiles": "Fc1ccc(C(OCCN2CCN(CCCc3ccccc3)CC2)c2ccc(F)cc2)cc1", "values": [{"measurement": "inhibition", "setting": "at 45 µM", "value": "-7.86% (inactive)"}, {"measurement": "inhibition", "setting": "inhibition, at 15 µM", "value": -2.51, "unit": "%"}]}
{"smiles": "CCCN(CCC)[C@@H]1CCc2ccc(O)cc2C1", "values": [{"measurement": "inhibition", "setting": "at 45 µM", "value": "-8.07% (inactive)"}, {"measurement": "inhibition", "setting": "inhibition, at 15 µM", "value": 3.7, "unit": "%"}]}
